# Data taken from the supplement of paper PMC3334620.
# In all, about 33,000 sequences were measured (“E-score (-0.5 to 0.5)”: median about -0.013, highest 2% from about 0.3 on). Only a selection was taken, and the highest values are over-represented in it overall.
# Biological target: T1, Msn1 (UniProt P22148)
# T1 sequence: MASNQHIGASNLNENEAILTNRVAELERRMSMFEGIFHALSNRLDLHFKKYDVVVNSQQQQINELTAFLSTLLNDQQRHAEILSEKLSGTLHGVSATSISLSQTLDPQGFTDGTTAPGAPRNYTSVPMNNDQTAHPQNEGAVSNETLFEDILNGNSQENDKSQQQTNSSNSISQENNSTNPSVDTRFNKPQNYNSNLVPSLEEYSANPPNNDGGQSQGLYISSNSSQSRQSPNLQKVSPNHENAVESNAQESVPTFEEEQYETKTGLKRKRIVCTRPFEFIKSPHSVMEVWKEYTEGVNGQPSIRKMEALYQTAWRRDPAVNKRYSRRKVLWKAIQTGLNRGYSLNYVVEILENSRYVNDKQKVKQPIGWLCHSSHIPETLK
# Assay: PBM E-score (8-mer binding enrichment) (E-score (-0.5 to 0.5)); higher = stronger / more preferred TF binding
# Details: protein concentration: 200 nM; construct: GST-full length
# In short: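 The E-score, a modified Wilcoxon-Mann-Whitney statistic, was computed by the Universal PBM Analysis Suite for every ungapped eight-base word pooled with its reverse complement. Scans behind it were normalised with masliner after bound GST-tagged yeast transcription factors were detected with fluorescent anti-GST. The proteins, at about 100-200 nM, had been applied to universal all-10-mer Agilent arrays made double-stranded by primer extension.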
row,Sequence,PBM E-score
1,AATTCTCT,-0.229
2,ACATTTCG,0.241
3,CGGACGGA,-0.00604
4,GTGATTGA,0.128
5,AGATTGTC,0.369
6,AAAGTCCA,0.378
7,AGACATTA,0.429
8,CTGTGTCA,0.02
9,ATATGACA,0.304
10,GGAAGAAC,-0.012
11,AGACAATC,0.359
12,AACAAGTC,0.103
13,ACTTGTAT,0.145
14,CTCTTGTC,0.339
15,CCGGGACC,-0.159
16,AACGGACT,-0.00389
17,AGAGACCT,-0.012
18,CGAATCGA,0.213
19,CCCTCTAC,-0.204
20,AAAATGGG,0.182
21,CTCAGACC,-0.138
22,ATGACATG,0.361

row,Sequence,PBM E-score
1,ATCGGACA,0.369
2,GAAATTAA,0.34
3,CTCGGATA,0.157
4,AATACCCA,-0.0704
5,CTTAGAGA,-0.00262
6,CCAATGTC,0.328
7,CGCAGACA,0.323
8,CTGTACCC,-0.0861
9,TGTCGCAA,0.324
10,AGCCTCCG,-0.213
11,CTCGACAG,-0.14
12,GTCAGAGA,0.0303
13,AGACTTGC,-0.136
14,TGAGGCCA,-0.117
15,GAATTGTA,0.151
16,TCATGACA,0.388
17,GACAAATC,0.473
18,CCTGATAC,0.12
19,CACGGACA,0.455
20,GTGCTGAA,-0.191
21,ATGTCAGA,0.265
22,TTACAAAA,0.12

row,Sequence,PBM E-score
1,CAACGACG,-0.0172
2,ATCACCAA,-0.0626
3,GTTTGCCA,-0.0238
4,CACTTTCC,-0.221
5,GGCCAAAA,0.00072
6,AAAGCACG,0.0204
7,CATGGACC,-0.0789
8,TACATGTA,0.247
9,CAGCACTG,-0.226
10,GTAGACAA,0.309
11,CCATTTTA,0.259
12,CATAGATC,0.0219
13,CCAAATAC,-0.058
14,GAATGACA,0.34
15,GGAGGACA,0.4
16,TGAACTCA,0.0356
17,CATTGTCC,0.456
18,AGCTACGA,-0.11
19,ATGTTCAA,0.185
20,ACAGTCGA,-0.0747
21,GTTGGATA,0.0207
22,CGAATAAC,0.0021

row,Sequence,PBM E-score
1,AAGGACTA,-0.00885
2,TGGCCCAA,-0.0694
3,GAGTCTCA,0.00041
4,GCTACACC,-0.162
5,AAAATTGG,0.00283
6,ATATTGTG,-0.00984
7,TACATGAA,0.117
8,CGCACTTA,-0.0705
9,GCAAGGAA,-0.122
10,GCCCGTCA,-0.234
11,ATACACTG,0.0602
12,ACTGGACT,0.105
13,AGACATAT,0.47
14,ATGACATA,0.417
15,CAGTGTCA,-0.105
16,CAAATGTA,0.276
17,AGCCCCGC,-0.0507
18,GAACGTCC,0.206
19,CTTATGAC,0.233
20,GACAAACA,0.456
21,ATGTCTAA,0.403
22,AAGACATG,0.337

row,Sequence,PBM E-score
1,ACACAAAC,0.0132
2,AACTTTGA,0.12
3,AGAACTCT,-0.119
4,AACATTCC,-0.0175
5,AACATATA,0.0881
6,CTGTGACC,-0.115
7,GTACGAAC,0.311
8,AAGACAAC,0.221
9,AGGACGAT,-0.0393
10,AGGGTAAG,0.00826
11,TATTTTGA,0.033
12,GGTTAGAC,0.076
13,AGCAATTG,0.00301
14,ACATATGC,-0.0219
15,CTGGACAC,0.29
16,TGAGTGAA,-0.115
17,CGGACACC,0.112
18,GCATTGAA,-0.0579
19,ATGGCTGA,-0.133
20,AGAAATAT,0.181
21,GACAATCA,0.217
